Laboratory results published in PubChem BioAssay (Tox21).
Records with an inconclusive call do not appear. Activity calls are given as the source filed them. Unless noted, calls follow the shape of the dose curve; as a rule, active = well fitted curve in the direction sought with a large enough effect in the repeat runs; inconclusive = weak or mixed curves; inactive = no such curve, though single readings can be large; an effect the other way counts as inactive or inconclusive.

Experiments:
[1] = biological target: Aryl hydrocarbon receptor (Homo sapiens) (UniProt P35869); assay: qHTS assay to identify small molecule that activate the aryl hydrocarbon receptor (AhR) signaling pathway (AID 743085);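 also: HG2L7.5c1 human HepG2 liver cells with stably integrated DRE-driven firefly reporter; series mostly up to about 70 µM; nearly all actives have a fitted effect of over 15% in size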
Procedure, shortened: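 Steps: seed HepG2-AhR-luc cells; allow 5 h at 37C; pin-transfer test compound or vehicle; incubate 24 h at 37C; add viability dye (30 min, 37C) and read fluorescence; add luciferase substrate (30 min, RT) and read luminescence.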

[2] = qHTS assay to identify small molecule that activate the aryl hydrocarbon receptor (AhR) signaling pathway - cell viability counter screen (AID 743086);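 also: HepG2 liver cells carrying the AhR DRE luciferase reporter; series mostly up to about 70 µM; nearly all actives have a fitted effect of over 45% in size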
Procedure, shortened: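 HepG2-AhR-luc (HG2L7.5c1) cells, 4000/well, were preincubated 5 h at 37C, exposed to compound in qHTS format for 24 hr at 37C, then given CellTiter-Fluor for 30 min; viability was read as fluorescence in the reporter wells.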

[3] = qHTS assay to identify small molecule antagonists of the peroxisome proliferator-activated receptor gamma (PPARg) signaling pathway - cell viability counter screen (AID 743194); also: nearly all actives have a fitted effect of over 55% in size
Procedure, shortened: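 PPARg-UAS-bla HEK293H cells were plated, rested 5 h at 37 C, then treated with compounds plus rosiglitazone (50 nM final) for 17 h at 37 C; viability was then read by CellTiter-Glo luminescence after 30 min at room temperature.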

[4] = qHTS assay for small molecule agonists of the antioxidant response element (ARE) signaling pathway (AID 743202; active = well fitted activation curve with a large enough effect in the signal ratio in the repeat runs, not every such curve was filed as active; the % refers to the signal ratio)
Procedure, shortened: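 Following a 16 h, 37 C exposure of reporter HepG2 cells (ARE-driven beta-lactamase, 2,000 cells/well) to compounds, FRET substrate was applied for 2 h at room temperature and fluorescence intensity recorded.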

[5] = qHTS assay for small molecule agonists of the antioxidant response element (ARE) signaling pathway - cell viability counter screen (AID 743203; calls by dose curve; also: nearly all actives have a fitted effect of over 55% in size)
Procedure, shortened: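 Viability counter screen: stably transfected ARE-bla HepG2 line, 16 hrs compound exposure at 37C/5% CO2, ATP-based CellTiter-Glo luminescence measured in the reporter wells.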

[6] = qHTS assay for small molecule activators of the heat shock response signaling pathway - cell viability counter screen (AID 743209); also: nearly all actives have a fitted effect of over 50% in size
Procedure, shortened: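 Viability of HSE-bla HeLa cells is measured with CellTiter-Glo in the wells already used for the reporter read. Compound exposure lasts 5 h at 37 C, and luminescence is read after 30 min at room temperature.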

[7] = qHTS assay to identify small molecule agonists of the peroxisome proliferator-activated receptor delta (PPARd) signaling pathway - cell viability counter screen (AID 743211); also: nearly all actives have a fitted effect of over 55% in size
Procedure, shortened: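 Viability of GeneBLAzer PPARd UAS-bla HEK293H cells was assessed after 17 h compound incubation at 37C, using CellTiter-Glo reagent added after the reporter read and luminescence recorded 30 min later.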

[8] = biological target: Peroxisome proliferator-activated receptor delta (Homo sapiens) (UniProt Q03181); assay: qHTS assay to identify small molecule agonists of the peroxisome proliferator-activated receptor delta (PPARd) signaling pathway (AID 743212; calls by dose curve)
Procedure, shortened: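 Beta-lactamase reporter read by fluorescence (LiveBLAzer B/G FRET, 2 h, room temperature). Test agents, in DMSO, incubated at 37 C with PPARd-bla HEK293H cells.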

[9] = biological target: Bile acid receptor (Homo sapiens) (UniProt Q96RI1); assay: qHTS assay to identify small molecule agonists of the farnesoid-X-receptor (FXR) signaling pathway (AID 743220; active = well fitted activation curve with a large enough effect in the signal ratio in the repeat runs, not every such curve was filed as active; the % refers to the signal ratio)
Procedure, shortened: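 FXR-UAS-bla HEK 293T cells carrying a UAS-driven beta-lactamase reporter were plated for 5 h at 37C/5% CO2, then exposed to DMSO-dissolved Tox21 10K compounds for 16 h at 37C. A LiveBLAzer B/G FRET substrate was loaded for 2 h at room temperature before fluorescence reading.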

[10] = qHTS assay to identify small molecule antagonists of the farnesoid-X-receptor (FXR) signaling pathway - cell viability counter screen (AID 743221; active = well fitted cell-killing curve with a large enough effect in the repeat runs, not every such curve was filed as active; also: nearly all actives have a fitted effect of over 50% in size)
Procedure, shortened: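 Quantitative HTS of the Tox21 10K library run in parallel with the beta-lactamase reporter read. HEK 293T cells carrying a UAS-driven bla reporter got compound and 50 uM CDCA (final) for 16 h; ATP-based luminescence followed.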

[11] = biological target: Vitamin D3 receptor (Homo sapiens) (UniProt P11473); assay: qHTS assay to identify small molecule agonists of the vitamin D receptor (VDR) signaling pathway (AID 743222; calls by dose curve)
Procedure, shortened: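 Fluorescence from cleaved LiveBLAzer B/G FRET substrate served as readout. VDR-bla cells had been treated 16 h at 37C with test compounds in DMSO, following a 4 h settling period, and substrate was loaded for 2 h at RT.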

[12] = biological target: Vitamin D3 receptor (Homo sapiens) (UniProt P11473); assay: qHTS assay to identify small molecule antagonists of the vitamin D receptor (VDR) signaling pathway (AID 743223; active = well fitted inhibition curve with a large enough effect in the signal ratio in the repeat runs, not every such curve was filed as active; the % refers to the signal ratio)
Procedure, shortened: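 Fluorescence from LiveBLAzer B/G FRET substrate, read after 2 h at room temperature, reflects beta-lactamase reporter activity in VDR-bla cells treated 16 h at 37C with compounds and agonist 1alpha,25-dihydroxyvitamin D3 (3 nM final).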

[13] = qHTS assay to identify small molecule antagonists of the peroxisome proliferator-activated receptor delta (PPARd) signaling pathway - cell viability counter screen (AID 743213); also: nearly all actives have a fitted effect of over 50% in size
Procedure, shortened: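 HEK293H cells with the PPARd UAS-bla reporter, co-treated 17 h at 37 C with compounds and L165041 (300 nM final), were lysed with CellTiter-Glo. Luminescence indicated viable cell content.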

[14] = qHTS assay to identify small molecule agonists of the farnesoid-X-receptor (FXR) signaling pathway - cell viability counter screen (AID 743218); also: nearly all actives have a fitted effect of over 45% in size
Procedure, shortened: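 Viability of FXR-bla HEK 293T cells is measured by ATP-based CellTiter-Glo luminescence following 16 h compound treatment at 37 C and a prior 2 h room-temperature beta-lactamase substrate step.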

[15] = qHTS assay to identify aromatase inhibitors - cell viability counter screen (AID 743084);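 also: cells stimulated with testosterone during compound exposure; nearly all actives have a fitted effect of over 55% in size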
[16] = biological target: Peroxisome proliferator-activated receptor gamma (Homo sapiens) (UniProt P37231); assay: qHTS assay to identify small molecule antagonists of the peroxisome proliferator-activated receptor gamma (PPARg) signaling pathway (AID 743191; calls by dose curve; also: series mostly up to about 63 µM; nearly all actives have a fitted effect of over 30% in size)
Procedure, shortened: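 GeneBLAzer PPARg UAS-bla HEK293H cells carrying a UAS-driven beta-lactamase reporter were plated at 3000 cells/well, preincubated 5 h at 37C, then given compound for 17 h at 37C; LiveBLAzer B/G FRET substrate was read after 1 h at room temperature.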

[17] = qHTS assay for small molecule activators of the heat shock response signaling pathway (AID 743210; active = well fitted activation curve with a large enough effect in the signal ratio in the repeat runs, with a control signal flat, not every such curve was filed as active; the % refers to the signal ratio; also: series mostly up to about 63 µM)
Procedure, shortened: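 Heat shock element–beta-lactamase HeLa reporter cells; qHTS with compounds for 5 h at 37 C; detection by FRET substrate fluorescence after 2.5 h at RT.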

[18] = biological target: Bile acid receptor (Homo sapiens) (UniProt Q96RI1); assay: qHTS assay to identify small molecule antagonists of the farnesoid-X-receptor (FXR) signaling pathway (AID 743217; active = well fitted inhibition curve with a large enough effect in the signal ratio in the repeat runs, not every such curve was filed as active; the % refers to the signal ratio)
Procedure, shortened: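 Screen of the Tox21 10K library in quantitative HTS format using FXR-UAS-bla HEK 293T reporter cells. Agonist chenodeoxycholic acid, 50 uM final, added with compounds; 16 h incubation at 37 °C; beta-lactamase FRET fluorescence measured.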

[19] = biological target: Peroxisome proliferator-activated receptor delta (Homo sapiens) (UniProt Q03181); assay: qHTS assay to identify small molecule antagonists of the peroxisome proliferator-activated receptor delta (PPARd) signaling pathway (AID 743215; active = well fitted inhibition curve with a large enough effect in the signal ratio in the repeat runs, not every such curve was filed as active; the % refers to the signal ratio;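 also: cells stimulated with agonist L165041 at 300 nM final during compound exposure; series mostly up to about 62 µM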)
Procedure, shortened: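 Plated HEK293H PPARd-bla cells rested 5 h at 37 C and 5% CO2. Compound, then agonist L165041 at 300 nM final, was added; 17 h at 37 C followed. Substrate loading, 2 h room temperature, fluorescence measured.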

Measured: Potency

Bile acid receptor (Homo sapiens), sequence (Q96RI1 whole entry, looked up): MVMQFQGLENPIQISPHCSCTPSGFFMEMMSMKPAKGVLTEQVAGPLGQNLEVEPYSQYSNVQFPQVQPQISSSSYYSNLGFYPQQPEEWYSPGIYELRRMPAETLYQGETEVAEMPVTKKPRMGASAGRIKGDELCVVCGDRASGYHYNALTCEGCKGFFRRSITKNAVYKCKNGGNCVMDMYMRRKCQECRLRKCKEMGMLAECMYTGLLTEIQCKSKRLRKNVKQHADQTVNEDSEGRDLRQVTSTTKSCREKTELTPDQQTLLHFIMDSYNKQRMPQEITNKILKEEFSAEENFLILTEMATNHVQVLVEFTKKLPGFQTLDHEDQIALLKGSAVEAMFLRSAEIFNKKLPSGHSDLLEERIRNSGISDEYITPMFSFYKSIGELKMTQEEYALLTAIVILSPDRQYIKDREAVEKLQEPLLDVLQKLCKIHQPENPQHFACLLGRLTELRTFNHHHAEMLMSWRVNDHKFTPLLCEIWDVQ
Peroxisome proliferator-activated receptor gamma (Homo sapiens), sequence (P37231 whole entry, looked up): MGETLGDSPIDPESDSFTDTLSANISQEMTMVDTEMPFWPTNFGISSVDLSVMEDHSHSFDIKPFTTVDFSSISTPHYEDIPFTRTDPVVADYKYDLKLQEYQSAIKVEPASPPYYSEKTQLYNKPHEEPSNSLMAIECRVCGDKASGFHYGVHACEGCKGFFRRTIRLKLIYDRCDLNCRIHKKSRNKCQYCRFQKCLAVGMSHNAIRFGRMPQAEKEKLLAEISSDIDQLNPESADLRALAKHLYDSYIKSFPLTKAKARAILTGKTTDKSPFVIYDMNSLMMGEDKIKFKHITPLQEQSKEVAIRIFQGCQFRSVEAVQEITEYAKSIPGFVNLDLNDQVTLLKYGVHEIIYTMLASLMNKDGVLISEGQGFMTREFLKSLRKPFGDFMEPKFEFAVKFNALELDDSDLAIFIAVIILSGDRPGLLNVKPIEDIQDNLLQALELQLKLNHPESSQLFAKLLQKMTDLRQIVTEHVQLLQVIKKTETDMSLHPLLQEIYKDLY
Peroxisome proliferator-activated receptor delta (Homo sapiens), sequence (Q03181 whole entry, looked up): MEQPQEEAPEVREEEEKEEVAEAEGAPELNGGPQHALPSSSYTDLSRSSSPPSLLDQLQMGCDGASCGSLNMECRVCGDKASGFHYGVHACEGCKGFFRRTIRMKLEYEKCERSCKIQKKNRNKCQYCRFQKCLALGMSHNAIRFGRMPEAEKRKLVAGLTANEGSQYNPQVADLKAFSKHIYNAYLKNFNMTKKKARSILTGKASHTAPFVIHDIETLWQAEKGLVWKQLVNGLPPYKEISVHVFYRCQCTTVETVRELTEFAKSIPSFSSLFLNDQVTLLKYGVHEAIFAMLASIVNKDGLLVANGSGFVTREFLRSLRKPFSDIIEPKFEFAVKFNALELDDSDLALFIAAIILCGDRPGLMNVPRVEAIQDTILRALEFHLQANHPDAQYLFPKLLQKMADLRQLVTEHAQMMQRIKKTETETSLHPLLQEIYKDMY
Vitamin D3 receptor (Homo sapiens), sequence (P11473 whole entry, looked up): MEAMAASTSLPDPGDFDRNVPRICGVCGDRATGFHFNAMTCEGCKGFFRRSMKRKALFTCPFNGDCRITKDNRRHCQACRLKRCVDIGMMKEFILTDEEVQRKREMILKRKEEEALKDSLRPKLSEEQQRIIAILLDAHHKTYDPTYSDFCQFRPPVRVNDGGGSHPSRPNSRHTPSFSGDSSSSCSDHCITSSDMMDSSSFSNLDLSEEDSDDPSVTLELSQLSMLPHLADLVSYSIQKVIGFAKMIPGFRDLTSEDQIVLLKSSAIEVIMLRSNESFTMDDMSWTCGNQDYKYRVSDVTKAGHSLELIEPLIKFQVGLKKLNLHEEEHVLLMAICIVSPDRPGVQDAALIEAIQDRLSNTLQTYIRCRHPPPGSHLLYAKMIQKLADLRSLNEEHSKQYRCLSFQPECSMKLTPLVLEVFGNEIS
Aryl hydrocarbon receptor (Homo sapiens), sequence (P35869 whole entry, looked up): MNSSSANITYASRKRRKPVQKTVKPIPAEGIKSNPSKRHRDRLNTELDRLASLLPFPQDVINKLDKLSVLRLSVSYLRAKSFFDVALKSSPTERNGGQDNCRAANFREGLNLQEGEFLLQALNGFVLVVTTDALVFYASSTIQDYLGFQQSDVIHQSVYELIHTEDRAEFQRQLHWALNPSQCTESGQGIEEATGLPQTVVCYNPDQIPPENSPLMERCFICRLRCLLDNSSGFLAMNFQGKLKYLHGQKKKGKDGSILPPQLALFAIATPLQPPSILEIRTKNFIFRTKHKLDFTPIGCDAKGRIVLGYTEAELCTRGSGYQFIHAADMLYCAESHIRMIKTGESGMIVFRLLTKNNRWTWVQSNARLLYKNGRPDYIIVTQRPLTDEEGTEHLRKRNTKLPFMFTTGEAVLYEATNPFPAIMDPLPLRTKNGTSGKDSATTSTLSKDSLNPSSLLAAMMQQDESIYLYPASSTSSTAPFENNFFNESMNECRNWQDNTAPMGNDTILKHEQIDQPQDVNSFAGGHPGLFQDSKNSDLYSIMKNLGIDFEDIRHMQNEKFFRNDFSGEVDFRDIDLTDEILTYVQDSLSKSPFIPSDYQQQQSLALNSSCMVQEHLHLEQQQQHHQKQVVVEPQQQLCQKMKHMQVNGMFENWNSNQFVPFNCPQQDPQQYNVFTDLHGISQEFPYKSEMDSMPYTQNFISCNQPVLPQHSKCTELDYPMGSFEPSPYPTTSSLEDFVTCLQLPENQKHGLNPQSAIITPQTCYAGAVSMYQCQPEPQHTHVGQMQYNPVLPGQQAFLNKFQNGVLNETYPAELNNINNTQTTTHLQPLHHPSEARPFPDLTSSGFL

CNC(=O)C(c1ccccc1)c1ccccc1
not listed: [13] | [14] | [15] | [16] | [17] | [18] | [19]
inactive: all other assays above

CCC(C)(CCC(C)C)C(=O)[O-].CCC(C)(CCC(C)C)C(=O)[O-].[Zn+2] (stereo unspecified)
inactive: [2] | [4] | [5] | [6] | [7] | [8] | [13] | [14] | [10] | [11]

O=C(CN1CCN(Cc2ccc3c(c2)OCO3)CC1)N1c2ccccc2Sc2ccccc21
not listed: [1] | [2] | [4] | [8] | [9] | [18] | [19]
inactive: all other assays above

CC(C)=CC(C)(C)C
not listed: [1] | [8] | [15] | [16] | [19]
inactive: all other assays above

C=CCOCC(CO)(COCC=C)COCC=C
not listed: [1] | [3] | [5] | [9] | [14] | [16] | [18]
inactive: all other assays above

Cc1ccc(C(=O)C(=O)O)cc1C
not listed: [1] | [2] | [9] | [15] | [18]
inactive: all other assays above

O=C(O)c1ccc(OCCN2CCCCC2)cc1
not listed: [1] | [2] | [3] | [9] | [14] | [15] | [18]
inactive: all other assays above

COc1ccc(OC)c(NC(=O)CC(C)=O)c1
not listed: [1] | [5] | [9] | [15] | [16] | [18] | [19]
inactive: all other assays above

c1ccc(CNc2ncnc3nc[nH]c23)cc1
not listed: [1] | [3] | [8] | [15] | [16] | [19]
inactive: all other assays above
